In PubChem BioAssay:
Values without a mark were called inactive. How the calls were made is not given here.

System: Aerobactin synthetase IucA (Klebsiella pneumoniae, hypervirulent)
Assay: biochemical IucA inhibition screen of LOPAC library by absorbance (AID 1346212);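 further: 100% = no compound wells and 0% = no enzyme wells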
Conditions: IucA enzyme assay, absorbance (OD) readout; active compounds read low;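 tested at 8 µM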

Structure (SMILES)	remaining activity [%]
O=Nc1ccc2oc(=O)ccc2c1	103
CC(=O)O[C@H]1Cc2ccccc2N(C(N)=O)c2ccccc21	85
O=C1Nc2ccc(I)cc2/C1=C/c1cc(Br)c(O)c(Br)c1	113
OCCN1CCN(CCCN2c3ccccc3C=Cc3ccccc32)CC1	117
NC(N)=N[C@@H](CCC(=O)O)C(=O)O	115
S=C(S)N1CCCC1	83.6
CNC[C@H](O)c1ccc(O)c(O)c1	94.5
CC(=O)[C@]1(O)Cc2c(O)c3c(c(O)c2[C@@H](O[C@H]2C[C@H](N)[C@H](O)[C@H](C)O2)C1)C(=O)c1ccccc1C3=O	125
O=C1C(SCCO)=C(SCCO)C(=O)c2ccccc21	117
CCCn1c(=O)c2[nH]c(-c3ccc(OCC(=O)Nc4ccc(C#N)cc4)cc3)nc2n(CCC)c1=O	109
CCc1cccc(N(C)C(N)=Nc2cccc3ccccc23)c1	96.2
Nc1ncnc2c1ncn2[C@@H]1O[C@H](COP(=O)(O)OP(=O)(O)OP(=O)(O)OP(=O)(O)OC[C@@H]2O[C@H](n3cnc4c(N)ncnc43)C(O)[C@@H]2O)[C@H](O)C1O (some centres undefined)	91.8
NCC(O)C1CCCCCCC1 (centres undefined)	92.7
O=c1ccc2c(OCCCCc3ccccc3)c3ccoc3cc2o1	123
